# Experimental data reported in the supplement of paper PMC8728848.
# Only a selection was taken, and the strongest signals are over-represented in it overall.
# Columns and labels:
# Experiment in all cases: glycan array binding signal (z-score within array); higher = stronger binding
# Settings in all cases: glycan notation: IUPAC condensed, linker removed
# [1] = target: Fuc(a1-2)Gal(b1-3)[Fuc(a1-4)]GlcNAc(b1-2)Man(a1-3)[Fuc(a1-2)Gal(b1-3)[Fuc(a1-4)]GlcNAc(b1-2)Man(a1-3)]Man(b1-4)GlcNAc(b1-4)GlcNAc
# In short: (§1)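 From the Consortium for Functional Glycomics database, 3228 arrays were curated, keeping only those whose protein sequence was available. Binding is given as a within-array Z-score averaged across arrays sharing a protein sequence and across linkers. Negative Z-scores can be read as non-binding.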
# [2] = target: Fuc(a1-2)Gal(b1-3)[Fuc(a1-4)]GlcNAc(b1-3)[Gal(b1-4)GlcNAc(b1-6)]Gal(b1-4)Glc
# In short: as §1
# [3] = target: Fuc(a1-2)[Gal(a1-3)]Gal(b1-3)GlcNAc
# In short: as §1
# [4] = target: Fuc(a1-2)[Gal(a1-3)]Gal(b1-3)GlcNAc(b1-6)GalNAc
# In short: as §1
# [5] = target: Fuc(a1-2)[Gal(a1-3)]Gal(b1-4)GlcNAc(b1-6)GalNAc
# In short: as §1
# [6] = target: Fuc(a1-3)[Gal(b1-4)]GlcNAc(b1-3)Gal(b1-4)[Fuc(a1-3)]GlcNAc
# In short: as §1
# Gal(a1-3)Gal(b1-3)GlcNAc = target: Gal(a1-3)Gal(b1-3)GlcNAc
# In short: as §1
# [7] = target: Gal(a1-3)[Gal(a1-4)]Gal(b1-4)GlcNAc
# In short: as §1
# Gal(b1-2)Gal = target: Gal(b1-2)Gal
# In short: as §1
# Gal(b1-3)GalNAc = target: Gal(b1-3)GalNAc
# In short: as §1
# [8] = target: Gal(b1-3)GalNAc(a1-3)[Fuc(a1-2)]Gal(b1-4)GlcNAc
# In short: as §1
# [9] = target: Gal(b1-3)GlcNAc(b1-2)Man(a1-3)[Gal(b1-3)GlcNAc(b1-2)Man(a1-6)]Man(b1-4)GlcNAc(b1-4)[Fuc(a1-6)]GlcNAc
# In short: as §1
# [10] = target: Gal(b1-3)[Fuc(a1-4)]GlcNAc(b1-2)Man
# In short: as §1
# [11] = target: Gal(b1-4)GlcNAc(b1-2)[Gal(b1-4)GlcNAc(b1-6)]Man(a1-6)[GlcNAc(b1-4)][Gal(b1-4)GlcNAc(b1-2)[Gal(b1-4)GlcNAc(b1-4)]Man(a1-3)]Man(b1-4)GlcNAc(b1-4)[Fuc(a1-6)]GlcNAc
# In short: as §1
# [12] = target: Gal(b1-4)GlcNAc(b1-3)Gal(b1-4)GlcNAc(b1-2)Man(a1-3)[Gal(b1-4)GlcNAc(b1-3)Gal(b1-4)GlcNAc(b1-2)Man(a1-6)]Man(b1-4)GlcNAc(b1-4)GlcNAc
# In short: as §1
# [13] = target: Gal(b1-4)GlcNAc(b1-3)Gal(b1-4)GlcNAc(b1-3)[Gal(b1-4)GlcNAc(b1-3)Gal(b1-4)GlcNAc(b1-6)]GalNAc
# In short: as §1
# [14] = target: Gal(b1-4)GlcNAc(b1-6)[Gal(b1-3)]GalNAc
# In short: as §1
# Gal3S(b1-4)Glc = target: Gal3S(b1-4)Glc
# In short: as §1
# Gal4S6S(b1-4)GlcNAc = target: Gal4S6S(b1-4)GlcNAc
# In short: as §1
# GalNAc(b1-3)Gal = target: GalNAc(b1-3)Gal
# In short: as §1
# GalNAc(b1-4)Gal(b1-4)Glc = target: GalNAc(b1-4)Gal(b1-4)Glc
# In short: as §1
# GlcA(b1-3)GlcNAc = target: GlcA(b1-3)GlcNAc
# In short: as §1
# [15] = target: GlcA3S(b1-3)Gal(b1-4)GlcNAc(b1-2)Man
# In short: as §1
# [16] = target: GlcNAc(a1-3)Gal(b1-4)GlcNAc
# In short: as §1
# [17] = target: GlcNAc(a1-4)Gal(b1-4)GlcNAc(b1-3)Gal(b1-4)[Fuc(a1-3)]GlcNAc(b1-3)Gal(b1-4)[Fuc(a1-3)]GlcNAc
# In short: as §1
# [18] = target: GlcNAc(b1-3)Gal(b1-4)GlcNAc(b1-6)[Gal(b1-3)]GalNAc
# In short: as §1
# [19] = target: Man(a1-2)Man(a1-3)[Man(a1-6)]Man(a1-6)[Man(a1-2)Man(a1-3)]Man(b1-4)GlcNAc(b1-4)GlcNAc
# In short: as §1
# [20] = target: Man(a1-2)Man(a1-6)[Man(a1-3)]Man(a1-6)[Man(a1-2)Man(a1-2)Man(a1-3)]Man(b1-4)GlcNAc(b1-4)GlcNAc
# In short: as §1
# [21] = target: Man(a1-3)[Man(a1-6)]Man(a1-6)[Man(a1-3)]Man
# In short: as §1
# [22] = target: Neu5Ac(a2-3)Gal(b1-4)GlcNAc(b1-2)Man
# In short: as §1
# [23] = target: Neu5Ac(a2-3)Gal(b1-4)GlcNAc(b1-2)Man(a1-3)[Neu5Ac(a2-3)Gal(b1-4)GlcNAc(b1-2)Man(a1-6)]Man(b1-4)GlcNAc(b1-4)GlcNAc
# In short: as §1
# [24] = target: Neu5Ac(a2-3)Gal(b1-4)GlcNAc(b1-3)Gal(b1-4)GlcNAc
# In short: as §1
# [25] = target: Neu5Ac(a2-3)Gal(b1-4)[Fuc(a1-3)]GlcNAc(b1-6)[Neu5Ac(a2-3)Gal(b1-3)]GalNAc
# In short: as §1
# [26] = target: Neu5Ac(a2-3)Gal6S(b1-4)GlcNAc
# In short: as §1
# [27] = target: Neu5Ac(a2-6)Gal(b1-4)GlcNAc(b1-2)Man(a1-3)[Neu5Ac(a2-6)Gal(b1-4)GlcNAc(b1-2)Man(a1-6)]Man(b1-4)GlcNAc(b1-4)[Fuc(a1-6)]GlcNAc
# In short: as §1
# [28] = target: Neu5Ac(a2-6)Gal(b1-4)GlcNAc(b1-2)[Neu5Ac(a2-6)Gal(b1-4)GlcNAc(b1-4)]Man(a1-3)[GlcNAc(b1-4)][Neu5Ac(a2-6)Gal(b1-4)GlcNAc(b1-2)[Neu5Ac(a2-6)Gal(b1-4)GlcNAc(b1-6)]Man(a1-6)]Man(b1-4)GlcNAc(b1-4)GlcNAc
# In short: as §1
# [29] = target: Neu5Ac(a2-8)Neu5Gc(a2-3)Gal(b1-4)GlcNAc
# In short: as §1
binder,measurement,setting,value
"SSP1 (Sclerotinia sclerotiorum), XP_001584968 (protein) MGSSHHHHHHSSGLVPRGSHMSLLTTELACTSAPDQVLHLFFQDGQNILEARSPDGGNVWTTQDTIIAKDGDYNGSSMTCYYVDKDANFDNQPSIHLLYMNKDKQLTEKVKRMKGDNPIWEDAKVPDEVRKGPEQYSKLTSGSFNQGTGWNPNGSQWAYFSASKDGKMGIVEIRRTPKDPWHTETILEEKWGDELPGTALACVIGNGKIRVFLQHHDYSIILYENQNNTWHDRGTFIPKDKVQATTPLACTMTKDGSVHLFYVSKSNKIIHCTDGKKEEELINFFPGSKLGATSVENKITLFFRNLNPVNEVGTLENENGSWKHGTTVIPA",glycan array binding signal (z-score),[1],0.937
same,glycan array binding signal (z-score),[2],-0.405
same,glycan array binding signal (z-score),[3],0.084
same,glycan array binding signal (z-score),[4],7.05
same,glycan array binding signal (z-score),[5],-0.15
same,glycan array binding signal (z-score),[6],-0.07
same,glycan array binding signal (z-score),Gal(a1-3)Gal(b1-3)GlcNAc,2.88
same,glycan array binding signal (z-score),[7],2.85
same,glycan array binding signal (z-score),Gal(b1-2)Gal,0.5
same,glycan array binding signal (z-score),Gal(b1-3)GalNAc,-0.111
same,glycan array binding signal (z-score),[8],3.1
same,glycan array binding signal (z-score),[9],5.12
same,glycan array binding signal (z-score),[10],-0.358
same,glycan array binding signal (z-score),[11],0.197
same,glycan array binding signal (z-score),[12],8.48
same,glycan array binding signal (z-score),[13],-0.003
same,glycan array binding signal (z-score),[14],-0.405
same,glycan array binding signal (z-score),Gal3S(b1-4)Glc,1.38
same,glycan array binding signal (z-score),Gal4S6S(b1-4)GlcNAc,-0.291
same,glycan array binding signal (z-score),GalNAc(b1-3)Gal,2.2
same,glycan array binding signal (z-score),GalNAc(b1-4)Gal(b1-4)Glc,-0.27
same,glycan array binding signal (z-score),GlcA(b1-3)GlcNAc,0.484
same,glycan array binding signal (z-score),[15],-0.535
same,glycan array binding signal (z-score),[16],-0.477
same,glycan array binding signal (z-score),[17],2.28
same,glycan array binding signal (z-score),[18],-0.156
same,glycan array binding signal (z-score),[19],-0.017
same,glycan array binding signal (z-score),[20],-0.467
same,glycan array binding signal (z-score),[21],2.15
same,glycan array binding signal (z-score),[22],0.612
same,glycan array binding signal (z-score),[23],-0.45
same,glycan array binding signal (z-score),[24],0.123
same,glycan array binding signal (z-score),[25],1.79
same,glycan array binding signal (z-score),[26],-0.085
same,glycan array binding signal (z-score),[27],-0.364
same,glycan array binding signal (z-score),[28],0.132
same,glycan array binding signal (z-score),[29],9.08
